The record followed here is PubChem BioAssay (Tox21).

A short description of test [1]: qHTS assay to identify small molecule agonists of the constitutive androstane receptor (CAR) signaling pathway - cell viability counter screen (AID 1224836). Further: nearly all actives have a fitted effect of over 45% in size. Summed up: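 Viability read-out: CellTiter-Fluor fluorescence after 23 h compound exposure at 37 C/5% CO2 in double-stable HepG2-CYP2B6-hCAR cells, with PK11195 present at 0.75 uM final; compounds tested in 15-point titration.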

Test [2] in a line: qHTS assay to identify small molecule antagonists of the constitutive androstane receptor (CAR) signaling pathway - cell viability counter screen (AID 1224837). Further: nearly all actives have a fitted effect of over 45% in size. A digest of the protocol: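 CITCO at 50 nM final was added alongside compounds (15 concentrations) to double-stable hCAR/CYP2B6-2.2kb HepG2 cells. Following 23 hr at 37 C, cell viability was quantified by CellTiter-Fluor fluorescence intensity.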

Test [3] in a line: qHTS assay to identify small molecule antagonists of the estrogen related receptor signaling pathway with the pleiotropic PPARgamma coactivator (PGC) from Tox21 10K library - cell viability counter screen (AID 1224840; active means well fitted cell-killing curve with a large enough effect in the repeat runs, not every such curve was filed as active; further: nearly all actives have a fitted effect of over 40% in size). Summed up:
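Readout: fluorescence intensity from CellTiter-Fluor after 30 min at 37 C/5% CO2. Preceded by 17.5 h treatment of PGC/ERR cells with DMSO-dissolved compounds, added 6 h post-seeding.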
(In general: qHTS replaces the single test concentration by a dilution series.)

Test [4] can be described thus: qHTS assay to identify small molecule antagonists of the estrogen related receptor signaling pathway with the pleiotropic PPARgamma coactivator (PGC) from Tox21 10K library (AID 1224841; call rule not given here; further: actives are mostly falling curves and most rising ones were filed inactive; nearly all actives have a fitted effect of over 50% in size). Summed up: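 One-Glo luminescence, measured after half an hour at room temperature, quantified reporter output of PGC/ERR cells. These had been plated at 2,000 per well, incubated 6 h, dosed with compounds in DMSO, then kept 18 h at 37 C.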

Test [5] is described as follows: qHTS assay to identify small molecule agonists of the estrogen related receptor signaling pathway with the pleiotropic PPARgamma coactivator (PGC) from Tox21 10K library (AID 1224842). Further: nearly all actives have a fitted effect of over 15% in size. A digest of the protocol:
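PGC/ERR reporter cells (NTP line) were seeded 2,000 per well, rested 6 h at 37 C/5% CO2, then pin-dosed with compounds in DMSO for 18 h at 37 C; luciferase read by One-Glo luminescence after 30 min at room temperature.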

Test [6] concerns the target Thyrotropin receptor (Homo sapiens) (UniProt P16473). The test is described as follows: qHTS assay to identify small molecule agonists of the thyroid stimulating hormone receptor (TSHR) signaling pathway (AID 1224843; calls by dose curve; further: nearly all actives have a fitted effect of over 45% in size). Summed up: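 Compounds are titrated over 15 concentrations, in triplicate, onto TSHR-HEK293 cells seeded at 800/well. Plates sit 30 min at room temperature before cAMP-d2 and anti-cAMP cryptate are added; signal is read after a further hour.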

Test [7] is described as follows: qHTS assay to identify small molecule agonists of H2AX (AID 1224845; active means well fitted activation curve with a large enough effect in the signal ratio in the repeat runs, not every such curve was filed as active; the % refers to the signal ratio). Summed up:
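Wild-type CHO-K1 cells plated overnight, then exposed 3 hr at 37C to compounds at 15 concentrations (0.76% DMSO). Lysed, then HTRF anti-pH2AX(S139)-cryptate/anti-H2AX-d2 detection after 24 hr at room temperature; emissions 665 and 620 nm.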

Test [8] in a line: qHTS assay to identify small molecule agonists of the hypoxia (HIF-1) signaling pathway (AID 1224846; active means well fitted activation curve with a large enough effect in the signal ratio in the repeat runs, not every such curve was filed as active; the % refers to the signal ratio). A digest of the protocol: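 ME-180 HRE-bla reporter cells; compounds in DMSO, 17 h at 37C; read-out beta-lactamase via CCF4-AM FRET.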
The nature of test [9]: qHTS assay to identify small molecule agonists of H2AX - cell viability counter screen (AID 1224847; calls by dose curve; further: top concentration of the series differs between compounds; nearly all actives have a fitted effect of over 30% in size). Summed up:
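CHO-K1 wt, 1000 cells/well, o/n 37C; cpds 15 conc, 3 h 37C, 0.76% DMSO; CellTiter-Glo, 30 min RT, luminescence.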

Test [10] can be described thus: qHTS assay to identify small molecule antagonists of the estrogen related receptor (ERR) signaling pathway from Tox21 library (AID 1224848). Further: nearly all actives have a fitted effect of over 50% in size. A digest of the protocol:
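First, 2,000 ERR cells per well were plated and held 6 h at 37 C/5% CO2. Next, compounds in DMSO were pinned in and left 18 h at 37 C. Finally, ONE-Glo was added and luminescence read after 30 min at room temperature.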

A short description of test [11]: qHTS assay to identify small molecule agonists of the estrogen related receptor (ERR) signaling pathway from Tox21 library (AID 1224849; calls by dose curve; further: nearly all actives have a fitted effect of over 15% in size). The following applies: ERR reporter cell line, ONE-Glo luciferase, 18 h; at 92.4 µM (top of the series) unless noted. A digest of the protocol:
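Luciferase activity in ERR pathway reporter cells served as the agonist readout; exposure lasted 18 h at 37 C, with ONE-Glo detection after 30 min at room temperature.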

The nature of test [12]: qHTS RealTime-Glo MT Cell Viability Assay in HepG2 cells - 24 hour (AID 1224867). Further: nearly all actives have a fitted effect of over 50% in size. Further: potency means the concentration at half of the fitted maximal effect. Summed up:
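Real-time, nonlytic viability: 600 HepG2 cells/well mixed with NanoLuc enzyme plus prosubstrate; 5 h settle, compound (DMSO) added by pintool; luminescence monitored over 40 h at 37 C.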

Test [13] can be described thus: qHTS RealTime-Glo MT Cell Viability Assay in HEK293 cells - 32 hour (AID 1224868). Further: nearly all actives have a fitted effect of over 50% in size. Further: potency means the concentration at half of the fitted maximal effect. A digest of the protocol: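 Cells + reagent dispensed (600 cells/well, HEK293) → 5 h at 37 C/5% CO2 → 23 nL compound in DMSO pinned → 40 h at 37 C → luminescence read at 0, 8, 16, 24, 32, 40 h.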
A short description of test [14]: A CellTox Green Cytotoxicity Assay to monitor cytotoxicity in HEK293 cells - 0 hour (AID 1224869). Further: nearly all actives have a fitted effect of over 50% in size. Summed up:
(§1)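 Real-time, in one plate: 600 HEK293 cells/well with dead-cell DNA dye, pinned compound after 5 h, 37 C incubation over 40 h; viable cells give no appreciable fluorescence.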

Test [15] can be described thus: qHTS RealTime-Glo MT Cell Viability Assay in HepG2 cells - 40 hour (AID 1224870). Further: nearly all actives have a fitted effect of over 50% in size. Further: potency means the concentration at half of the fitted maximal effect. A digest of the protocol:
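HepG2 cells mixed with RealTime-Glo MT reagents (NanoLuc plus cell-permeant prosubstrate) were seeded at 600 cells/well, incubated 5 h at 37 C/5% CO2, then pinned with compounds in DMSO; nonlytic luminescence tracked viability during 40 h treatment.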

Test [16] can be described thus: A CellTox Green Cytotoxicity Assay to monitor cytotoxicity in HEK293 cells - 40 hour (AID 1224871). Further: nearly all actives have a fitted effect of over 45% in size. A digest of the protocol:
as §1

Test [17] deals with Nuclear receptor subfamily 1 group I member 3 (Homo sapiens) (UniProt Q14994). Briefly: qHTS assay to identify small molecule antagonists of the constitutive androstane receptor (CAR) signaling pathway (AID 1224838). Further: nearly all actives have a fitted effect of over 40% in size. Summed up:
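Inhibition of CITCO-driven (50 nM final) CYP2B6 reporter expression is measured in HepG2 cells stably carrying hCAR. Fifteen compound concentrations are applied for 24 h at 37 C, followed by luciferase luminescence.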

For test [18] the target is unchanged. Briefly: qHTS assay to identify small molecule agonists of the constitutive androstane receptor (CAR) signaling pathway (AID 1224839). Further: nearly all actives have a fitted effect of over 15% in size. Summed up:
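Luminescence read-out (ONE-Glo, 30 min, room temperature) from double-stable HepG2-CYP2B6-hCAR cells exposed 24 h to 15-point compound series in presence of 0.75 uM PK11195 final.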

Test [19] can be described thus: qHTS assay to identify small molecule agonists of the hypoxia (HIF-1) signaling pathway - cell viability counter screen (AID 1224844; calls by dose curve; further: nearly all actives have a fitted effect of over 50% in size). Summed up: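 In this counter screen, HRE-bla ME-180 cell viability after 17 hrs of compound exposure at 37C was read by CellTiter-Glo luminescence, multiplexed with the beta-lactamase reporter measurement.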

Structures are written as SMILES. Unmarked numbers belong to inactive results. Inconclusive results are not listed. Active and inactive are the calls of the source. Unless noted, the call rests on the fitted dose curve; in most records, active means well fitted curve in the direction sought with a large enough effect in the repeat runs; inconclusive means weak or mixed curves; inactive means no such curve, though single readings can be large; an effect the other way counts as inactive or inconclusive.
On the % scale 0 is the no-effect control and ±100 the full control effect.

Chain of Thyrotropin receptor (Homo sapiens) (P16473 whole entry, looked up): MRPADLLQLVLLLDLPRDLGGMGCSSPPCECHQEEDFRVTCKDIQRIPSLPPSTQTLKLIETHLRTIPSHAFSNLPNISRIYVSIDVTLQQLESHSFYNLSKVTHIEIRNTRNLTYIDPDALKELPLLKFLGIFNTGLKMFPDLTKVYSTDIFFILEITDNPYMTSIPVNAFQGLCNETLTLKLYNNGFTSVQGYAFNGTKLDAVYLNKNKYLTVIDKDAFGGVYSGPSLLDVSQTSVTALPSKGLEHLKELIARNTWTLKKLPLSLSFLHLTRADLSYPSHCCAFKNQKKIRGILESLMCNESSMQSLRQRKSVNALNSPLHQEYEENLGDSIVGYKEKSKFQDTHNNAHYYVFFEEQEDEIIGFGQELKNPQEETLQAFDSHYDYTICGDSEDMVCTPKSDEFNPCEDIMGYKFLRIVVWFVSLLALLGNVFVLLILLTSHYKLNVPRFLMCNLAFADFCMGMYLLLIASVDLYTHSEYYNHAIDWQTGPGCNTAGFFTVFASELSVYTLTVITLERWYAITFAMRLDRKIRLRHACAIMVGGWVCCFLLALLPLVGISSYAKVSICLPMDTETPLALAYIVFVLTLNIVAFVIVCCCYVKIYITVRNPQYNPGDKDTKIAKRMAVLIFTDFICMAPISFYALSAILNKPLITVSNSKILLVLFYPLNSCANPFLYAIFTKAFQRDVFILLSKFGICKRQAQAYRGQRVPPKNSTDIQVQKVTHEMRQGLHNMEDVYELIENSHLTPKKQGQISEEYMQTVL
Chain of Nuclear receptor subfamily 1 group I member 3 (Homo sapiens) (Q14994 whole entry, looked up): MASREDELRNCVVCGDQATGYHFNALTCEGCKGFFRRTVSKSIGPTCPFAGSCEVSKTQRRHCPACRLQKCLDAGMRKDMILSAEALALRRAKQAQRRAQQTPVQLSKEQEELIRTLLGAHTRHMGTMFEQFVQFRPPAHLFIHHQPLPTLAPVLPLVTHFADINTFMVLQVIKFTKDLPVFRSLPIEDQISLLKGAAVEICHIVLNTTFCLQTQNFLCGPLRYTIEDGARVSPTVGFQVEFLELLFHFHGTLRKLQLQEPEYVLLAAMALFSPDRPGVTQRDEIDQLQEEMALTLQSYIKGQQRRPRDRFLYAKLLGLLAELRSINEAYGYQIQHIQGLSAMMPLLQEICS

Consider `C1CCOC1`, for which the Potency result in [1], in test [2], in [3], in test [4], in test [5] and in test [6] was “inactive” in each case. In addition, the Potency entry in test [7], in [9], in [10], in test [12], in test [13] and in test [14] was “inactive” each time. For the same compound, the Potency entry in [15] and in test [16] was “inactive” each time. In test [8], the result was inactive. The activity change, positive = activation in [11] was 1.79%.

As for `ICCc1ccccc1`, the Potency result in test [1], in [3], in test [4], in test [5], in test [6] and in test [9] was “inactive” each time. The Potency entry in [13] and in test [14] was “inactive” in each case. The activity change, positive = activation in test [11] is -17.9%. In addition, the Potency in test [12] is 19.1 µM (active); in [15] it was 9.57 µM (active).

Regarding `CCc1cc(Cl)c(OC)c(C(=O)NC[C@@H]2CCCN2CC)c1O`, the Potency entry in test [17], in test [18], in test [3], in test [4], in [5] and in [19] was “inactive” in each case. The Potency entry in test [7], in test [9], in [10], in [12], in test [13] and in test [14] was “inactive” in each case. In addition, the Potency result in test [15] and in test [16] was “inactive” throughout. In test [8], the compound was classed as inactive. Also, the activity change, positive = activation in [11] was 1.1% [at 42.5 µM].

In the case of `CCOC(=O)COc1ccc2c(c1)CC(NCC(O)c1cccc(Cl)c1)CC2` (stereo not given), the Potency entry in test [18], in [4], in test [5], in [7], in [12] and in [14] was “inactive” throughout. In test [15], the Potency entry was “inactive”. Further, the compound was classed as inactive in test [8]. Moreover, in test [11], the activity change, positive = activation is -15.6%.

Take `CCc1cc2cc(OC)c(OC)cc2c(Cc2ccccc2)n1`: the Potency entry in test [1], in [2], in test [17], in test [3], in test [4] and in [5] was “inactive” in each case. Moreover, the Potency entry in [6], in test [19], in test [7], in test [9], in [10] and in test [12] was “inactive” each time. For the same compound, the Potency result in [14] and in test [16] was “inactive” in each case. Also, the result in test [8] was inactive. Besides, the activity change, positive = activation in [11] was -12.2% [at 42.5 µM]. Also, in [13], the Potency is 16.9 µM (active).

As for `CC(C)S`, the Potency entry in [1], in [2], in test [3], in test [4], in test [5] and in test [6] was “inactive” in each case. Moreover, the Potency result in [19], in [7], in test [9], in [10], in [12] and in test [15] was “inactive” throughout. Moreover, the Potency result in test [16] was “inactive”. Besides, the compound was classed as inactive in test [8]. Also, the activity change, positive = activation in test [11] was 3.07%.

In the case of `CN(C)CC[C@@H](c1ccc(Cl)cc1)c1ccccn1`, the Potency result in test [1], in test [3], in [6], in test [19], in [9] and in [12] was “inactive” throughout. The Potency entry in test [13], in [15] and in [16] was “inactive” in each case.

For `ClC(Cl)Cl`, the Potency result in [1], in test [18], in test [3], in test [6], in [9] and in [10] was “inactive” throughout. The Potency entry in [12], in [13], in [14], in test [15] and in [16] was “inactive” each time. In [11], the activity change, positive = activation is -1.48%.

Take `CCCCCCCCCCCCCCCCOP(=O)([O-])OCC[N+](C)(C)C`: the Potency entry in test [1], in [18], in test [3], in test [4], in [5] and in test [6] was “inactive” throughout. In addition, the Potency entry in [19], in test [7], in test [10], in test [12], in test [13] and in [14] was “inactive” in each case. Further, the Potency result in [15] and in test [16] was “inactive” throughout. In test [8], the compound was called inactive.

For the compound `CC(=O)OC1C2(C)CCC(C2)C1(C)C` (stereo not given), the Potency entry in [1], in test [3], in test [4], in test [5], in test [6] and in test [19] was “inactive” throughout. Besides, the Potency entry in [7], in test [9], in [10], in [12], in [13] and in test [14] was “inactive” each time. Besides, the Potency result in [16] was “inactive”. Further, the compound was called inactive in [8]. Moreover, in test [11], the activity change, positive = activation was -1.44%.
